Laboratory results taken from PubChem BioAssay (NCI).
This is part of a sample that, as a whole, favours compounds with a hit. Of some 83,000 tested, about 20% had one in any assay.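 The endpoint reported here, percent growth, reads 100 for growth as untreated, 0 for no net growth and -100 for all cells dead.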 The source made the active and inactive calls. Rule for the calls: active = growth percent below 10; inactive = the rest.

Experiments:
Assay in all cases: NCI-60 one-dose screen, 48 h (100 = growth as untreated, 0 = no growth, -100 = all killed)
Settings in all cases: 10 µM unless noted
DU-145 prostate = tested on: DU-145 prostate
K-562 leukemia = tested on: K-562 leukemia
MALME-3M melanoma = tested on: MALME-3M melanoma
MDA-MB-231 breast = tested on: MDA-MB-231 breast
RXF 393 renal = tested on: RXF 393 renal
SF-268 CNS = tested on: SF-268 CNS
SF-295 CNS = tested on: SF-295 CNS
SF-539 CNS = tested on: SF-539 CNS
UACC-257 melanoma = tested on: UACC-257 melanoma
M14 melanoma = tested on: M14 melanoma
HCT-15 colon = tested on: HCT-15 colon
HT29 colon = tested on: HT29 colon
SNB-75 CNS = tested on: SNB-75 CNS
SNB-19 CNS = tested on: SNB-19 CNS
U251 CNS = tested on: U251 CNS
PC-3 prostate = tested on: PC-3 prostate
SK-MEL-5 melanoma = tested on: SK-MEL-5 melanoma
UACC-62 melanoma = tested on: UACC-62 melanoma
LOX IMVI melanoma = tested on: LOX IMVI melanoma
SK-MEL-28 melanoma = tested on: SK-MEL-28 melanoma

Measured: growth

Brc1ccc(-c2nn(-c3ccccc3)cc2-c2nn[nH]n2)s1
inactive: DU-145 prostate 108% | K-562 leukemia 87.2% | MALME-3M melanoma 103% | MDA-MB-231 breast 87.3% | RXF 393 renal 100% | SF-268 CNS 92.8% | SF-295 CNS 82.6% | SF-539 CNS 91.4% | UACC-257 melanoma 98% | M14 melanoma 96.9% | HCT-15 colon 96.2% | HT29 colon 117% | SNB-75 CNS 92.7% | SNB-19 CNS 87.3% | U251 CNS 87.8% | PC-3 prostate 93.7% | SK-MEL-5 melanoma 90% | UACC-62 melanoma 85.1% | LOX IMVI melanoma 90.9% | SK-MEL-28 melanoma 96.2%

O=c1[nH]c(CN2CCN(c3ccccc3)CC2)nc2c(Br)cc(Br)cc12
inactive: DU-145 prostate 114% | K-562 leukemia 97.6% | MALME-3M melanoma 109% | MDA-MB-231 breast 115% | RXF 393 renal 101% | SF-268 CNS 108% | SF-295 CNS 91.8% | SF-539 CNS 111% | UACC-257 melanoma 96.2% | M14 melanoma 113% | HCT-15 colon 71.5% | HT29 colon 105% | SNB-75 CNS 95.8% | SNB-19 CNS 108% | U251 CNS 101% | PC-3 prostate 103% | SK-MEL-5 melanoma 109% | UACC-62 melanoma 84.4% | LOX IMVI melanoma 99.7% | SK-MEL-28 melanoma 108%

COc1cccc(CNc2nnc(C)c(C)n2)c1O
inactive: DU-145 prostate 108% | K-562 leukemia 102% | MALME-3M melanoma 108% | MDA-MB-231 breast 96.3% | RXF 393 renal 123% | SF-268 CNS 100% | SF-295 CNS 97% | SF-539 CNS 99.7% | UACC-257 melanoma 95% | M14 melanoma 101% | HCT-15 colon 98.9% | HT29 colon 105% | SNB-75 CNS 100% | SNB-19 CNS 93.4% | U251 CNS 99.1% | PC-3 prostate 87.2% | SK-MEL-5 melanoma 91.6% | UACC-62 melanoma 97.1% | LOX IMVI melanoma 98.8% | SK-MEL-28 melanoma 109%

O=c1oc2ccccc2cc1-c1nn(-c2ccccc2)cc1/C=N/Nc1nc(-c2ccccc2)c(N=Nc2ccccc2)s1
inactive: DU-145 prostate 76.8% | K-562 leukemia 21.7% | MALME-3M melanoma 77% | MDA-MB-231 breast 68.8% | RXF 393 renal 98.1% | SF-268 CNS 79.3% | SF-295 CNS 70.9% | SF-539 CNS 88.5% | UACC-257 melanoma 86.5% | M14 melanoma 45.4% | HCT-15 colon 41.9% | HT29 colon 31.5% | SNB-75 CNS 26.6% | SNB-19 CNS 85.1% | U251 CNS 47.6% | PC-3 prostate 82.1% | SK-MEL-5 melanoma 79.7% | UACC-62 melanoma 59.8% | LOX IMVI melanoma 70% | SK-MEL-28 melanoma 89%

CC/C(=C(/c1ccc(Cl)cc1)c1ccc(OCCN(CC)CC)cc1)c1ccc(OC)cc1
active: K-562 leukemia -18% | HT29 colon -3.6%
inactive: DU-145 prostate 74.4% | MALME-3M melanoma 68.2% | MDA-MB-231 breast 71.8% | RXF 393 renal 45% | SF-268 CNS 79.3% | SF-295 CNS 36.9% | SF-539 CNS 62.3% | UACC-257 melanoma 64.9% | M14 melanoma 34.5% | HCT-15 colon 16.7% | SNB-75 CNS 97.2% | SNB-19 CNS 69.5% | U251 CNS 33.5% | PC-3 prostate 33.9% | SK-MEL-5 melanoma 46.1% | UACC-62 melanoma 72.8% | LOX IMVI melanoma 42.3% | SK-MEL-28 melanoma 56%

CCOC(=O)/C=C1\S/C(=N\Nc2cc(=O)[nH]c3ccc(OC)cc23)N(c2ccccc2)C1=O
inactive: DU-145 prostate 98.6% | K-562 leukemia 86.5% | MALME-3M melanoma 101% | MDA-MB-231 breast 107% | RXF 393 renal 111% | SF-268 CNS 101% | SF-295 CNS 102% | SF-539 CNS 97.4% | UACC-257 melanoma 102% | M14 melanoma 99.9% | HCT-15 colon 93.3% | HT29 colon 108% | SNB-75 CNS 91.1% | SNB-19 CNS 95% | U251 CNS 92.9% | PC-3 prostate 99.3% | SK-MEL-5 melanoma 103% | UACC-62 melanoma 100% | LOX IMVI melanoma 97.3% | SK-MEL-28 melanoma 108%

C=CCn1c(SCC(=O)Nc2ccc(C(=O)/C=C/c3cc(OC)c(OC)c(OC)c3)cc2)nnc1-c1cc(-c2ccc(S(N)(=O)=O)cc2)nc2ccccc12
inactive: DU-145 prostate 105% | K-562 leukemia 48.2% | MALME-3M melanoma 97.1% | MDA-MB-231 breast 83.1% | RXF 393 renal 64.6% | SF-268 CNS 94.6% | SF-295 CNS 99% | SF-539 CNS 86.6% | UACC-257 melanoma 96.1% | M14 melanoma 95.6% | HCT-15 colon 97.7% | HT29 colon 98.1% | SNB-75 CNS 77.2% | SNB-19 CNS 74.2% | U251 CNS 58.9% | PC-3 prostate 84.1% | SK-MEL-5 melanoma 87.6% | UACC-62 melanoma 74.7% | LOX IMVI melanoma 73% | SK-MEL-28 melanoma 103%

O=C(c1ccccc1)[C@@H](c1ccccc1)[C@]1(O)C(=O)Nc2ccccc21
inactive: DU-145 prostate 103% | K-562 leukemia 102% | MALME-3M melanoma 98.2% | MDA-MB-231 breast 88.4% | RXF 393 renal 98.6% | SF-268 CNS 84.9% | SF-295 CNS 95.8% | SF-539 CNS 95.3% | UACC-257 melanoma 96.8% | M14 melanoma 95.5% | HCT-15 colon 100% | HT29 colon 101% | SNB-75 CNS 83.7% | SNB-19 CNS 94.1% | U251 CNS 101% | PC-3 prostate 90.7% | SK-MEL-5 melanoma 92.1% | UACC-62 melanoma 85.9% | LOX IMVI melanoma 91.1% | SK-MEL-28 melanoma 96.2%
